Reference: PubChem BioAssay (NCATS)
Results filed as inconclusive are left out. A call without a number means that no potency is given here. The source made the active and inactive calls. Calls follow the shape of the dose curve; as a rule, active = well fitted inhibition curve with a large enough effect; inconclusive = small, poorly fitted or top-dose-only effect; inactive = flat fitted curve, though single readings scatter.

tested on: MKL-1; test: qHTS assay to identify novel small-molecules to repurpose for Merkel cell carcinoma treatment (AID 1296009); conditions: MCC and control cell lines, CellTiter-Glo viability, 72 h; series mostly up to 46 µM; also: nearly all actives have a fitted effect of over 60% in size
Method in brief: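 Luminescence from CellTiter-Glo, read 10 min after addition at room temperature, reported viability following a 72 hr, 37 degree celsius treatment with NPC or MIPE compounds in titration; values normalized to plate controls.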
Potency is read from the fitted curve at half-maximal effect.

| Structure (SMILES) | Potency |
| --- | --- |
| N#CC1(c2cccc(C(=O)Nc3cc(Oc4ccc5nc(NC(=O)C6CC6)sc5n4)ccc3F)c2Cl)CC1 | inactive |
| O=C1NC(=O)C(c2cnc3ccccn23)=C1c1cn2c3c(cccc13)CN(C(=O)N1CCOCC1)CC2 | inactive |
| CCNC(=O)CCCC=CC[C@@H]1[C@H](C=CC(O)CCc2ccccc2)[C@@H](O)C[C@@H]1O (stereo partly drawn) | inactive |
| O=C(c1ccc(F)c(F)c1Nc1ccc(I)cc1F)N1CC(O)([C@H]2CCCCN2)C1 | inactive |
| C=C1c2cccc(O)c2C(O)=C2C(=O)[C@@]3(O)C(O)=C(C(N)=O)C(=O)[C@@H](N(C)C)[C@@H]3[C@@H](O)[C@H]12 | inactive |
| CCC(=O)OCC(=O)[C@@]1(OC(=O)CC)[C@@H](C)C[C@@H]2[C@H]3CCC4=CC(=O)C=C[C@]4(C)[C@@]3(F)[C@@H](O)C[C@@]21C | inactive |
| N#Cc1c(N(CC(=O)O)CC(=O)O)sc(C(=O)O)c1CC(=O)O | inactive |
| CO[C@H]1O[C@@H]2O[C@@]3(C)CC[C@@H]4[C@@H](C)CC[C@@H]([C@H]1C)[C@@]24OO3 | inactive |
| C[C@]12CC[C@@H]3c4ccc(O)cc4CC[C@H]3[C@H]1[C@@H](O)[C@@H](O)[C@H]2O | inactive |
| O=c1[nH]nc(OCCCc2ccc(Cl)cc2)c(NCc2cccnc2)c1Br | 23.5 µM (active) |
| NC(N)=Nc1nc(CSCCC(N)=NS(N)(=O)=O)cs1 | inactive |
| O=C(O)CCNc1cc(N2CCc3ccccc3CC2)nc(-c2ccccn2)n1 | inactive |
| CC(=O)NCCC(=O)N[C@@H](CCC(N)=O)C(=O)N[C@@H](CO)C(=O)N[C@@H](CCC(N)=O)C(=O)N[C@@H](CCC(N)=O)C(=O)N[C@H](C(=O)N[C@@H](Cc1ccccc1)C(=O)N[C@]1(C)CCCCCCC=CCCC[C@@](C)(C(=O)N[C@@H](CCC(N)=O)C(=O)N[C@@H](CC(N)=O)C(N)=O)NC(=O)[C@H](CC(C)C)NC(=O)[C@H](CC(C)C)NC(=O)[C@@H](CCCNC(=N)N)NC(=O)[C@H](Cc2c[nH]c3ccccc23)NC(=O)[C@H](CC(C)C)NC(=O)[C@H](CC(N)=O)NC1=O)[C@H](C)O | inactive |
| COc1cc2ncnc(Nc3cc(Br)c(O)c(Br)c3)c2cc1OC | inactive |
| CN(C)c1ccc(-c2nc3ncc(Cl)c(N4CCN(CC(=O)Nc5nccs5)CC4)c3[nH]2)cc1 | inactive |
| OC(c1cc(C(F)(F)F)nc2c(C(F)(F)F)cccc12)C1CCCCN1 (stereo not drawn) | inactive |
| CNc1nc(-c2ccc3c(N)n[nH]c3c2)cc(N2C[C@@H](C(=O)NC3CCCCC3)CC[C@@H]2C)n1 | inactive |
| COc1ccnc(CS(=O)c2nc3ccc(OC(F)F)cc3[nH]2)c1OC (stereo not drawn) | inactive |
| CCCC1OC2C[C@@H]3[C@H]4CCC5=CC(=O)C=C[C@]5(C)[C@H]4C(O)C[C@]3(C)[C@]2(C(=O)CO)O1 (stereo partly drawn) | inactive |

| Structure (SMILES) | Potency |
| --- | --- |
| Nc1[nH]nc2nnc(-c3c(-c4ccccc4)nn4ccccc34)cc12 | inactive |
| FC(F)(F)c1ccc(C=Cc2nc(COc3ccc(CCCCn4ccnn4)cc3)co2)cc1 | 0.0235 µM (active) |
| CNC(=O)c1ccc2c(C(=Nc3cccc(CN(C)C)c3)c3ccccc3)c(O)[nH]c2c1 | inactive |
| NC1(C(=O)N[C@@H](CCO)c2ccc(Cl)cc2)CCN(c2ncnc3[nH]ccc23)CC1 | inactive |
| O=C(CC12CC3CC(CC(C3)C1)C2)Nc1cccc2nc(NCCNCCO)ccc12 | inactive |
| CCCCCCCCCCCCCCCC(=O)O[C@H]1[C@@H](O)[C@@H](O)[C@@H]([C@H](NC(=O)[C@@H]2C[C@@H](CCC)CN2C)[C@H](C)Cl)O[C@@H]1SC | inactive |
| COc1cc([C@H]2Oc3cc([C@H]4Oc5cc(O)cc(O)c5C(=O)[C@H]4O)ccc3O[C@H]2CO)ccc1O | inactive |
| O=C1NC(=O)C(=Cc2ccc(-c3ccc(F)cc3O)o2)S1 | inactive |
| N=C1SC(=Cc2ccc(-c3ccc4c(c3)C(=O)NC4=O)o2)C(=O)N1c1ccc(Br)cc1 | inactive |
| CC(=O)O[C@]1(C(C)=O)CC[C@H]2[C@@H]3C=C(Cl)C4=CC(=O)[C@@H]5C[C@H]5[C@]4(C)[C@@H]3CC[C@@]21C | inactive |
| CN[C@@H]1[C@@H](O)[C@@H](O[C@@H]2[C@@H](O)[C@H](O[C@H]3O[C@H](CN)[C@@H](O)[C@H](O)[C@@H]3O)[C@@H](N)C[C@@H]2NC(=O)[C@@H](O)CN)OC[C@]1(C)O | inactive |
| CC1C(=O)OC2C(O)C34C5CC(C(C)(C)C)C36C(OC(=O)C6O)OC4(C(=O)O5)C12O (stereo not drawn) | inactive |
| CN(C(Cc1ccc(OS(=O)(=O)c2cccc3cnccc23)cc1)C(=O)N1CCN(c2ccccc2)CC1)S(=O)(=O)c1cccc2cnccc12 (stereo not drawn) | inactive |
| Cc1cnc(CNC(=O)c2c(=O)c3ccc(N4CCCN(C)CC4)nc3n3c2sc2ccccc23)cn1 | inactive |
| CCN1CCC(n2cc(CNc3cc(Cl)c4ncc(C#N)c(Nc5ccc(F)c(Cl)c5)c4c3)nn2)CC1 | inactive |
| C[C@@H](O)[C@H]1C(=O)N2C(C(=O)OCOC(=O)C(C)(C)C)=C(SC3CN(C4=NCCS4)C3)[C@H](C)[C@H]12 | inactive |
| CCC(=O)NCC[C@@H]1CCc2ccc3c(c21)CCO3 | inactive |
| C[C@@H](N)c1ccc(C(=O)Nc2ccnc3[nH]ccc23)cc1 | inactive |
| CN(C)N=Nc1nc[nH]c1C(N)=O | inactive |
